# Compound activity: PubChem, National Center for Advancing Translational Sciences (NCATS)
# NS1 inh – blocks influenza NS1 protein function; Potency, µM (doses to about 46.1 µM), inactives show top-dose activity, positive = more growth; AID 2326; 270,000 tested, 0.4% active; note: potency is the fitted concentration of half-maximal effect; actives are rising curves; nearly all actives have a fitted effect of over 50% in size
#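 A cell-based growth assay was used: compounds that relieve NS1-induced slow growth of budding yeast raise OD600. Assay medium was yeast nitrogen base with ammonium sulphate and -URA supplement, pH 6.0, with 2% galactose.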
# LmPK inhibitor – inhibitors of Leishmania mexicana pyruvate kinase; Q27686; 290,000 tested, 0.37% active; purified LmPK, Kinase-Glo ATP luminescence, 1 h; AID 1721; Potency, µM (doses to about 57.5 µM), for inactives: at the highest dose activity change, negative = inhibition, actives largely listed as inhibitors; active = well fitted curve in the direction sought with a large enough effect; inconclusive = small, poorly fitted or top-dose-only effect, or another doubt; inactive = no such curve, though single readings can be large; an effect the other way counts as inactive or inconclusive; note: potency is the fitted concentration of half-maximal effect; % is set by controls: 0 for no effect and ±100 for the full control effect
# Target sequence (Q27686 whole entry, looked up): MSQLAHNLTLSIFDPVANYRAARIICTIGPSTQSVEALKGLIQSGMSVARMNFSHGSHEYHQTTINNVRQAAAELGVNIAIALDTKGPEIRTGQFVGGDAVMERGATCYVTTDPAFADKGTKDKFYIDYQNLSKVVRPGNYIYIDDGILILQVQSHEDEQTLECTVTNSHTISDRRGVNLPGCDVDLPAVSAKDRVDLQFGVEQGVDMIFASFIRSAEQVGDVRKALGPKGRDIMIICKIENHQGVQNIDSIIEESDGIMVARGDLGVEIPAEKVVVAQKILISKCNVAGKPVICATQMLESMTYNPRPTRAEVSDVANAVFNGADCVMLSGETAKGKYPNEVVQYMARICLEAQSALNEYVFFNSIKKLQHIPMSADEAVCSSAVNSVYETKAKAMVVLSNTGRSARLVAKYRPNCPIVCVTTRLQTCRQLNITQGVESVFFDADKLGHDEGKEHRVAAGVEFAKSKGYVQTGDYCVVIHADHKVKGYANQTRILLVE
#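 In 50 mM imidazole pH 7.2 with 7 mM MgCl2, LmPK (0.1 nM) turned over PEP (0.5 mM) and ADP (0.1 mM) for 1 h at room temperature. Luciferase read-out of ATP.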
# Cycloheximide cs – affects cycloheximide protein synthesis inhibition readout, counter-screen; max response, %; cell reporter, cycloheximide protein synthesis inhibition counterscreen; 300,000 tested, 12% active; in the data active = max response mostly above about 13%, no sharp cut-off; inactive = mostly below about 14%; note: read at 38.3 µM for the half of the compounds with a filed dose; 0% is about no effect
# SARS PLpro yeast – blocks SARS-CoV papain-like protease in a yeast assay. S. cerevisiae expressing SARS-CoV PLpro, growth rescue. Potency, µM (series often up to 32.9 µM), without a hit: top-dose activity, positive = growth rescue, usual class: activators. 330,000 tested, 0.19% active. AID 485353; note: potency is the fitted concentration of half-maximal effect; 0% is about no effect; nearly all actives have a fitted effect of over 55% in size
# TbPYK inhibitor – blocks Trypanosoma brucei pyruvate kinase. 410,000 tested, 0.12% active. Potency, µM (titrated, usually from 76.8 µM), inactives show at the top dose activity, negative = inhibition, usual class: inhibitors. Q57TT1. TbPYK enzyme, Kinase-Glo Plus ATP luminescence, 45 min; active = well fitted curve in the direction sought with a large enough effect; inconclusive = small, poorly fitted or top-dose-only effect, or another doubt; inactive = no such curve, though single readings can be large; an effect the other way counts as inactive or inconclusive; note: potency is the fitted concentration of half-maximal effect; % is set by controls: 0 for no effect and ±100 for the full control effect; nearly all actives have a fitted effect of over 50% in size
#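 Luminescence from Kinase-Glo Plus, added after a 45-minute room-temperature reaction, served as the end-point read-out. The enzyme and substrate were preincubated with compound before ADP (130 uM final) initiated turnover. Concentration-effect curves came from normalized qHTS data.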
# Shiga toxin inh – blocks Shiga toxin action in Vero cells | Vero cells, Shiga toxin protein synthesis inhibition reporter | inhibition, % at 38.7 µM | 290,000 tested, 9.2% active | AID 2315; in the data active = inhibition mostly above about 28%, no sharp cut-off; inactive = mostly below about 43%; note: 0% is about no effect
# An asterisk follows results filed as active; ? = inconclusive; · = not tested or not shown; [ ] = another dose, or the depositor's remark. Only a selection was taken, and hits are over-represented in it overall. Unless noted, calls come from the whole dose curve.
SMILES,NS1 inh,LmPK inhibitor,Cycloheximide cs,SARS PLpro yeast,TbPYK inhibitor,Shiga toxin inh
CSc1ccc(CNc2ncc(-c3ccccc3)n2C)cc1,·,·,·,·,38%,·
O=C1NC(=O)N(Cc2ccco2)C(=O)/C1=C/c1cccn1CCOc1ccccc1Cl,?,4%,23*,23%,-13%,70*
CCn1cc(Cl)c(C(=O)Nc2ccccc2C(N)=O)n1,·,4%,29*,-2%,2%,20
CCN1CCN(C(=O)Cn2ncc3c4ccccc4n(Cc4c(C)cc(C)cc4C)c3c2=O)CC1,·,·,·,·,3%,·
CCCOc1ccc(OCCSc2nnc(N)s2)cc1,0%,-3%,26*,-8%,-5%,95*
COc1ccc(C(=O)NC(=O)Nc2cc(C)ccn2)cc1,-22%,?,34*,-3%,-11%,77*
O=C(CN(C(=O)c1csnn1)c1ccc2c(c1)OCCO2)NCc1ccc(F)cc1,-17%,6%,1,0%,4%,40
Cc1ccc(S(=O)(=O)N(C)c2ccc(C(=O)NC3CCCCC3)cc2)cc1,·,·,·,·,-1%,·
O=C(Nc1cc(S(=O)(=O)N2CCOCC2)ccc1Cl)c1cc2ccccc2o1,·,·,·,-10%,5%,·
COc1ccc(C(=O)Nc2cc(C)c(NC(=O)c3ccccn3)cn2)cc1,-11%,-12%,40*,-4%,-6%,48*
Cn1ccnc1C1CCCCN1C(=O)c1cc(COc2ccc(F)cc2Cl)on1 (stereo not drawn),-6%,0%,-2,0%,0%,-12
NC(=O)c1cccnc1Nc1ccccc1F,-16%,3%,29*,-8%,-4%,28*
COc1ccc(CCC(=O)NCCc2csc(-c3cccc(F)c3)n2)cc1,·,·,·,·,3%,·
Cc1ccc(OCCNS(=O)(=O)c2ccc(Cl)cc2)cc1,·,·,·,-5%,-14%,·
COc1ccc(O)c(/C=N/NC(=S)Nc2cccc(S(=O)(=O)N(C)C)c2)c1,?,5%,18*,?,-20%,13
O=C(CSCC(=O)N1CCCCC1)Nc1nc(-c2cccs2)cs1,-95%,0%,20*,-9%,-7%,108
COc1ccc(N=Nc2c(O)[nH]c(=S)[nH]c2=O)cc1,·,?,31*,-4%,-11%,110*
CCOC(=O)C1C(=O)C=C(c2ccc(C)cc2)CC1c1ccco1 (stereo not drawn),-48%,-1%,21*,-21%,4%,54*
Cn1ccnc1SCC(=O)N1CCc2ccccc21,14%,-13%,31*,-9%,2%,79*
O=C(CCc1nc2ccccc2s1)c1ccccc1,-6%,1%,37*,-1%,-10%,4
O=C(CN1CCCN(S(=O)(=O)c2ccc(Br)cc2)CC1)Nc1cccc(C(F)(F)F)c1,·,·,·,·,0%,·
COC(=O)c1ccccc1NC(=O)c1sc(Cl)nc1C,0%,-1%,15*,-4%,-3%,80*
COc1ccc(CNC(=O)c2cccn2-c2nnc(N3CCCCC3)s2)c(OC)c1,·,·,·,·,-2%[15.4 µM],·
COc1ccc(-c2cc(C3C4C=CCC(C)C4C(=O)N3Cc3ccccc3)ccc2F)cc1OC (stereo not drawn),·,·,51*,·,·,63*
CCC(=O)Nc1ccc(NC(=O)CCc2ccccc2)cn1,-2%,0%,-3,-8%,-11%,·
CCCC(C)NC(=O)CSc1nnc(-c2c[nH]c3ccccc23)o1 (stereo not drawn),·,3%,-3,-1%,3%,-8
O=C1C(=O)N(C2CCN(C(=O)c3ccc(F)cc3)CC2)CCN1Cc1ccc(F)cc1,·,·,·,·,-4%,·
CC(=O)CC(=O)Nc1cccc2c1CCCC2,11%,0%,-5,9%,1%,49
CCCN1CCc2c(sc(NC(=S)NC(=O)c3ccccc3)c2C#N)C1,·,10%,38*,1%,19%,43*
